This passage reports Percent Effect results from ChEMBL document CHEMBL3988442, “University of Dundee, Small-Polar-MMV Screening Library” (2021).

Screen size: about 67,000 compounds; about 300 (0.45%) showed an effect of 50% or more. What follows is part of a selection rich in strong results, with near analogues and random picks from the rest.

The target of this assay is Polyketide synthase Pks13 (Mycobacterium tuberculosis (strain ATCC 25618 / H37Rv)) (UniProt I6X8D2). Kind of assay: Mycobacterium tuberculosis Polyketide synthase 13 Thioesterase (PKS13). The format is functional. Also noted: scale not given: in the data most compounds retested in dose-response had high values. The settings on record: 30 µM.
Polyketide synthase Pks13 (Mycobacterium tuberculosis (strain ATCC 25618 / H37Rv)), sequence (I6X8D2 whole entry): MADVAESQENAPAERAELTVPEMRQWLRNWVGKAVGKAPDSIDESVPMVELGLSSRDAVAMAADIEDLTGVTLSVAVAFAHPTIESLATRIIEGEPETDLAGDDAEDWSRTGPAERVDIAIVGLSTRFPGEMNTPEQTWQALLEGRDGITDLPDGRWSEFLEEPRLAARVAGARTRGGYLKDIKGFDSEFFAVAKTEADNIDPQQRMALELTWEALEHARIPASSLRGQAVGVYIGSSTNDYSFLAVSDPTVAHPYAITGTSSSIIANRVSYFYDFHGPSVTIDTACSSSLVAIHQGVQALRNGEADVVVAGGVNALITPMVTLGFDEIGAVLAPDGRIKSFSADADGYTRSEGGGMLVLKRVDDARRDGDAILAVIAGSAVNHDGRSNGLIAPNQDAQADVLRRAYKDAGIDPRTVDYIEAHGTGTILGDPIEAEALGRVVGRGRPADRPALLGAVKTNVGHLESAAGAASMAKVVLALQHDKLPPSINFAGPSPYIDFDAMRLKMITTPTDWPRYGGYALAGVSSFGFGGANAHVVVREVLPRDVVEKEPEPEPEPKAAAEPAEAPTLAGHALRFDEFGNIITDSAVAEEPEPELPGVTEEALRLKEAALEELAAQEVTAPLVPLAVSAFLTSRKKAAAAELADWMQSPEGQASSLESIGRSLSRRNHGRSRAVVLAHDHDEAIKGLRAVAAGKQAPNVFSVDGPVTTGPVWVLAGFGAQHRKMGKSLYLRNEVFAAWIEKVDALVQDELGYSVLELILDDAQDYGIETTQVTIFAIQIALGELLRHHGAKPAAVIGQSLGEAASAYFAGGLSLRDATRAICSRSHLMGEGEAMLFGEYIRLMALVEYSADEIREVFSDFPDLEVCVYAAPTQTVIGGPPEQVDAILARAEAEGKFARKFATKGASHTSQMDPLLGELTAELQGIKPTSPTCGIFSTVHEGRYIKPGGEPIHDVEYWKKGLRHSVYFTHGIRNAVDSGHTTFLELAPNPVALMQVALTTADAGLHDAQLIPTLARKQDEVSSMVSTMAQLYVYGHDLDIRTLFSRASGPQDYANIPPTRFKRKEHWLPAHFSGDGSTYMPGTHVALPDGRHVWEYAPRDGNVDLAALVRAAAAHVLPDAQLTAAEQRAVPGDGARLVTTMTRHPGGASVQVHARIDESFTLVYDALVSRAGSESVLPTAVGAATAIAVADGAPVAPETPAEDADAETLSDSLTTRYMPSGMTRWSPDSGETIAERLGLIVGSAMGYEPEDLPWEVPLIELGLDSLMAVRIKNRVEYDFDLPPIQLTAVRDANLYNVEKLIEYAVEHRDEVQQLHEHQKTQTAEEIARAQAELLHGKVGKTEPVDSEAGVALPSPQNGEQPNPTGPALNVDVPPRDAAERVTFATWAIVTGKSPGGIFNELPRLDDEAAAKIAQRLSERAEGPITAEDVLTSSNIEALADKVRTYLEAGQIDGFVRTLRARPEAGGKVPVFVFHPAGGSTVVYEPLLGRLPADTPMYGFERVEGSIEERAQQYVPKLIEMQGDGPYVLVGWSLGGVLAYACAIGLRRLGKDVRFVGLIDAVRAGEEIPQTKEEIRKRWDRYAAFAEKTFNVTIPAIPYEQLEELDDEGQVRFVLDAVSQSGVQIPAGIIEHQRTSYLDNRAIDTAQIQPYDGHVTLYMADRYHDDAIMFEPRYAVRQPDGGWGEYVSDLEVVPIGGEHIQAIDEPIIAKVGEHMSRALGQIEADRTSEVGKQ
Take `O=C(c1ccccc1F)N1CC[C@@H]2CN(c3ncccn3)CCO[C@@H]2C1`: the Percent Effect was 12%.

`Cc1ncc(CNCCO)c2cc(C(=O)c3ccc(Br)cc3)oc12`: the Percent Effect stood at -1.68%.

`Cn1cc(CN2CC[C@@H]3[C@@H]2CCN3Cc2ccc3c(c2)OCO3)cn1`: the Percent Effect is -41.2%.

For the compound `COc1ncccc1C(=O)N1CC[C@H]2C[C@@H](C)O[C@@H]2C1`, the Percent Effect was -30.1%.

On to `O=C(COCc1ccccc1Cl)N1CCN(c2ccc(Br)cn2)CC1`, for which the Percent Effect is 63.1%.

Consider `Fc1ccc(CN2CCO[C@H]3[C@H](OCC4CC4)CC[C@@H]32)cc1`, for which the Percent Effect is -2.1%.

In the case of `CCc1noc(Cn2c(=O)c3c(C(F)(F)F)cc(C)nc3n2C)n1`, the Percent Effect was 64.5%.

`O=C(c1ccoc1)N1CC[C@@H]2O[C@@H](COCc3ccncc3)CC[C@@H]21`: the Percent Effect was -10.6%.

With `Cc1nnc(N2C[C@@H](OCC3CCCC3)[C@H]3OCCC[C@H]32)s1`, the Percent Effect was -34.8%.

For `CCCOc1ccc(CNc2cncc(-n3cccn3)n2)cc1`, the Percent Effect was 34.6%.

For `Cc1cccc(CN2C(=O)C[C@H]3[C@@H]2CCN3Cc2ccco2)n1`, the Percent Effect was -23.1%.

Regarding `Cc1noc([C@H]2COC[C@H]3CN(C(=O)Cc4ccsc4)C[C@H]32)n1`, the Percent Effect came to -1.57%.

For the compound `O=C(N[C@@H]1CN(Cc2ccccn2)[C@@H]2COC[C@@H]21)C1CCC1`, the Percent Effect is -11.8%.

`Cc1cc(N2CCCC2c2cnccn2)ncn1` (configuration not stated): the Percent Effect is -32.2%.

As to `CCS(=O)(=O)N1CCc2cc(C(=O)NC)c(NCC3CC3)nc2CC1`, the Percent Effect came out at 23.6%.

For `CCc1[nH]c2c(CNc3nc(C)cc(NC)n3)cc(C)cc2c1C`, the Percent Effect stood at 146%.

With `O[C@@H]1C[C@@](CNCC2CC2)(COc2cccnc2)C[C@@H]1O`, the Percent Effect was -28.2%.

Regarding `COCCNC(=O)c1cc(-c2cc[nH]n2)n2ccccc12`, the Percent Effect stood at 47.6%.

For `CC(C)C(=O)N1CCN(C(=O)c2cscn2)[C@H]2CS(=O)(=O)C[C@H]21`, the Percent Effect is -12.2%.

Take `Cn1nccc1CCC(=O)N1CCCC(c2cnccn2)C1` (configuration not stated): the Percent Effect turned out to be 54.2%.

Take `CN(C)c1ncc2c(n1)C1(CCN(Cc3ccccc3)C1)COC2` (configuration not stated): the Percent Effect turned out to be -6.74%.

`COc1ccc(-c2cc(C3CC3)c(C#N)c(N)n2)cc1F`: the Percent Effect was -126%.

As for `CCOC(=O)N1CCc2ccccc2C12CCNCC2`, the Percent Effect is 5.43%.

As to `Cc1cc(C)n(-c2cncc(NCCNC(=O)C3CCCC3)n2)n1`, the Percent Effect is 40.3%.

Consider `CC(C)CN1C[C@@H]2C(=O)N(C)C3(CCN(C(=O)C(C)C)CC3)[C@@H]2C1`, for which the Percent Effect is -25.7%.

As for `CCc1nc(C2CCCN2C(=O)c2nc(C)n3ccccc23)no1` (configuration not stated), the Percent Effect turned out to be 75.3%.

For `O=c1[nH]c(NC2CCCC2)nc2nccc(-c3ccco3)c12`, the Percent Effect worked out at 52.1%.

As for `Cc1ncc2c(n1)CN(Cc1nc3ccccc3o1)CC2`, the Percent Effect was -1.34%.

On to `CN1CCC(NC(=O)c2cc(Br)cc(Cl)c2O)C1=O` (configuration not stated), for which the Percent Effect was 11.6%.

`COc1ccc2[nH]cc(-c3ccnc(N4CCC(C)CC4)n3)c2c1`: the Percent Effect came out at 71.9%.

`CCc1cnc(N2C[C@H]3C[C@H](C(=O)N(C)C)[C@@H](C2)O3)nc1`: the Percent Effect was -7.42%.

Consider `O=C(NC1CC1)[C@@H]1CCO[C@@H]2CCN(C3CCOCC3)C[C@@H]21`, for which the Percent Effect is -12.6%.

With `c1ccc(N2CCOCC3(CCCN(c4nccs4)C3)C2)nc1` (configuration not stated), the Percent Effect worked out at 66%.

`c1ccc(COC[C@H]2CC[C@H]3[C@H](CCN3c3ncccn3)O2)nc1`: the Percent Effect is -8.11%.

On to `O=C(NCc1ccccc1)c1nnc2ccc(N3CCOCC3)cc2n1`, for which the Percent Effect worked out at 50.8%.

As to `Cc1ccc(N2CC[C@H]3OCC[C@@]3(C(=O)NCC3CC3)C2)nn1`, the Percent Effect was -16.8%.

As to `CC(C)(CO)CCCNC(=O)NC1(C)Cc2ccccc2C1`, the Percent Effect was 0.272%.

As for `O=S1(=O)C[C@@H]2[C@H](C1)N(Cc1cc(Cl)cc(Cl)c1)CCN2CC1CC1`, the Percent Effect amounted to -18.6%.

For `CCS(=O)(=O)NC[C@]12COC[C@H]1CN(Cc1cc(C)on1)C2`, the Percent Effect is -29.9%.

For the compound `CC1CCc2nc(O)c(C(=O)NCCCN3CCN(C)CC3)cc2C1` (configuration not stated), the Percent Effect is 82.6%.

As for `CCCn1ncc(CN2C[C@@H]3CCCN3C[C@@H]2Cc2ccccc2)c1C`, the Percent Effect was found to be 21.5%.

`CN(Cc1ccccn1)C1CCC[C@@H]2CN(CC3CC3)C[C@H]12` (some centres not stated): the Percent Effect was -21.9%.

Consider `Cc1cccc(CN2C[C@@H]3CN(C(=O)C4CCOC4)C[C@@H]3C2=O)c1` (some centres not stated), for which the Percent Effect was -8.77%.

Take `Cc1cccc(OC2CCN(c3ccc(C#N)cn3)CC2)n1`: the Percent Effect was 22.3%.

For `CC(C)(C)c1ncc(CNc2ccccc2SCCC(N)=O)s1`, the Percent Effect was 4.25%.

With `CN1CCCC1c1ccnc(C(=O)N(C)C2CCCCC2)c1` (configuration not stated), the Percent Effect was 5.64%.

On to `CCCn1ncc(C(=O)N2CCCC(OCc3ccccn3)C2)c1C` (configuration not stated), for which the Percent Effect worked out at -15.6%.

In the case of `Cc1cccc(CN2CCN(C(=O)N(C)C)[C@@H]3CS(=O)(=O)C[C@@H]32)n1`, the Percent Effect turned out to be -6.96%.

On to `CCC1(CC)Cc2ccccc2-c2nc(NCCCO)[nH]c(=O)c21`, for which the Percent Effect was determined as 88.8%.

`CN(C)CCO[C@H]1CN(C(=O)c2cscn2)[C@@H]2COC[C@H]12`: the Percent Effect is 4.36%.

`Cc1csc(CCNCc2cnc3c(c2)c(C)nn3C)n1`: the Percent Effect is -13.2%.

As for `CN1CCC(NC(=O)c2cc(Cl)cc(Br)c2O)C1=O` (configuration not stated), the Percent Effect came out at 11.2%.

For `CN(Cc1cncnc1)[C@@H]1CN(C(=O)C2CC2)[C@@H]2CCCO[C@H]12`, the Percent Effect is -10.1%.

In the case of `Cc1cc(C2CCCCN2C(=O)c2cccn2C)nc2nccn12` (configuration not stated), the Percent Effect is 8.03%.

`CN1CCCC(N2CCN(c3nc4ccccn4c3C#N)CC2)C1` (configuration not stated): the Percent Effect was 15.1%.

Take `CNC(=O)[C@H]1C[C@@H]2CN(Cc3ccc(C)cc3)C[C@H]1O2`: the Percent Effect came out at -2.73%.

On to `CCOC(=O)[C@]12CCCN(Cc3ccsc3)C[C@H]1CN(CCOC)C2`, for which the Percent Effect was -32.4%.
